The panel holds about 83,000 compounds, 20% with a hit somewhere; the sample as a whole holds those more often.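 The test compound was applied at a single concentration to cells in 96-well plates for 48 hours, and percent growth was recorded.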 The source made the active and inactive calls. Rule for the calls: active = growth percent below 10; inactive = the rest.

The assay relates to HL-60(TB) leukemia. The experiment in a line: NCI-60 one-dose screen, 48 h (100 = growth as untreated, 0 = no growth, -100 = all killed). The following applies: 10 µM unless noted.
On to `NC(=S)CN1CCOCC1`, for which the growth is -12.8% (active).

For `c1ccc2[nH]c(-c3ccc(-c4nccc5c4[nH]c4ccccc45)cc3)nc2c1`, the growth is -42.1% (active).

As for `CC1(C)CC2(C)OC2C2(C1)N=NC(=Nc1ccccc1)O2` (configuration not stated), the growth was 85.2% (inactive).

Turning to `O=Cc1ccc2nc(C(Cl)(Cl)Cl)ccc2c1`, the growth was 104% (inactive).

On to `CCCCCCCO`, for which the growth is 114% (inactive).

In the case of `Cc1nc2ccc(Cl)cc2n1C`, the growth was 101% (inactive).

Turning to `CCc1nn2c(-c3ccccc3)c(-c3cc(OC)c(OC)c(OC)c3)nc2s1`, the growth is 68% (inactive).

As for `O=C1c2ccccc2NC(c2cn(-c3ccccc3)nc2-c2cccnc2)N1Cc1ccccc1` (configuration not stated), the growth was 9.6% (active).

Turning to `O=c1[nH][n+](-c2ccc(Br)cc2)no1`, the growth is 20.2% (inactive).

With `O=C(/C=C/c1ccc(Cl)cc1)c1ccc(Nc2ccnc3cc(Cl)ccc23)cc1`, the growth was 23.2% (inactive).

Take `CNC(=O)Nc1ccc(-c2ccc3ncnc(Nc4cccc(Cl)c4)c3c2)cc1`: the growth is 76.2% (inactive).

Turning to `COc1cc(OC)c(/C=C/C(=O)c2c(O)cc(OC)c(C3CCN(C)CC3)c2OC)c(OC)c1`, the growth was -35.6% (active).

These data come from PubChem BioAssay (NCI).
